According to PubChem BioAssay (EPA / NIEHS):
“And” between values parts separate entries of the source, which are not always exact repeats. Equal entries are not always repeated. Some structures have more than one record in an assay (separate samples or runs), and their calls can disagree. The source made the active and inactive calls. Rule for the calls: active = hit-call score of the fitted dose curve at least 0.9, where 1 is the maximum; inactive = score below 0.9.

How the values were obtained:
[1] = ATG_E_Box_CIS: Attagene CIS-FACTORIAL HepG2 Assay for human Enhancer Box (E-box) (AID 2282936); conditions: HepG2 E-box cis-reporter transcription, actives raise or lower the signal
Summary of the method: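 DMSO served as negative control and baseline for bidirectional fitting. Human hepatoma HepG2 cells, transiently transfected with cis-reporter constructs, were dosed 24 h; reporter mRNA read by RT-PCR and capillary electrophoresis.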

[2] = ATG_EGR_CIS: Attagene CIS-FACTORIAL HepG2 Assay for human Early Growth Response 1 (EGR1) (AID 2282938); conditions: HepG2 Attagene CIS-FACTORIAL EGR reporter mRNA; actives raise or lower the signal
Summary of the method: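 Transient transfection of human HepG2 with multiple cis-regulated reporter units, chemical exposure 24 h, total RNA isolated. Reverse transcription, PCR, fluorescent labelling and capillary electrophoresis quantify reporter transcripts; activity fitted bidirectionally against DMSO.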

[3] = ATG_M_19_CIS: Attagene CIS-FACTORIAL HepG2 Assay for M19 Transcription Factor (Internal Marker) (AID 2282939); conditions: HepG2 Attagene CIS-FACTORIAL M19 internal marker reporter; actives raise or lower the signal
Summary of the method: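 Background-control endpoint from a multiplexed HepG2 reporter panel. Cells carrying cis-regulated reporter constructs are treated 24 h, then reporter transcripts are amplified, fluorescently labelled and sized by capillary electrophoresis. DMSO defines baseline.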

[4] = ATG_ERE_CIS: Attagene CIS-FACTORIAL HepG2 Assay for Estrogen Response Element (ERE) (AID 2282940); conditions: HepG2 ERE cis-reporter, Attagene RNA transcript; actives raise or lower the signal
Summary of the method: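 Cells used were human hepatoma HepG2, transfected with multiple reporter transcription units under cis-regulatory promoters. Reporter mRNA, read 24 h post-dosing via fluorescent RT-PCR products on capillary electrophoresis, was fitted bidirectionally relative to DMSO.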

[5] = ATG_Ets_CIS: Attagene CIS-FACTORIAL HepG2 Assay for human Erythroblast Transformation Specific (ETS) (AID 2282941); conditions: HepG2 ETS cis-reporter transcription, actives raise or lower the signal
Summary of the method: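 HepG2 cells transiently transfected with cis-promoter reporter transcription units were dosed for 24 h; reporter mRNA was measured by RT-PCR, 6-FAM primer extension, HpaI digestion and capillary electrophoresis, with bidirectional fitting against DMSO baseline.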

[6] = target: Hepatocyte nuclear factor 3-beta (Homo sapiens) (UniProt Q9Y261); experiment: ATG_FoxA2_CIS: Attagene CIS-FACTORIAL HepG2 Assay for human Forkhead box A2 (FOXA2) (AID 2282942); conditions: HepG2 cis-reporter transcription factor activity, 24 h; actives raise or lower the signal
Summary of the method: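 Transient MRTU transfection of HepG2 liver cells; 24 h treatment; total RNA → oligo(dT) RT → PCR → FAM primer extension → HpaI cut → CE. Bidirectional fit vs DMSO.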

[7] = ATG_FoxO_CIS: Attagene CIS-FACTORIAL HepG2 Assay for human Forkhead box O (FoxO) (AID 2282943); conditions: HepG2 Attagene cis-reporter, FoxO element, mRNA; actives raise or lower the signal
Summary of the method: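 Human hepatoma HepG2 cells carry transiently introduced reporter transcription units controlled by cis promoter elements. Chemical treatment lasted 24 h, and mRNA signal was compared with DMSO.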

[8] = ATG_GATA_CIS: Attagene CIS-FACTORIAL HepG2 Assay for human GATA Binding Protein (AID 2282944); conditions: HepG2 GATA cis-element reporter, Attagene multiplex mRNA; actives raise or lower the signal
Summary of the method: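 Endogenous transcription factor activity was captured through cis-promoter-driven reporters in transfected HepG2 cells. After 24 h exposure, reporter transcripts were quantified by RT-PCR with fluorescent capillary electrophoresis, and responses fitted both directions against DMSO.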

[9] = ATG_GLI_CIS: Attagene CIS-FACTORIAL HepG2 Assay for human Zinc Finger Protein GLI1 (AID 2282945); conditions: HepG2, Attagene cis-factorial reporter mRNA, GLI element; actives raise or lower the signal
Summary of the method: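 Bidirectional curve fits relative to DMSO, using reporter mRNA levels from RT-PCR plus capillary electrophoresis. Cells were HepG2 transiently carrying cis-regulated reporter constructs, harvested 24 h after dosing.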

[10] = target: Bile acid receptor (Homo sapiens) (UniProt Q96RI1); experiment: ATG_IR1_CIS: Attagene CIS-FACTORIAL HepG2 Assay for human Nuclear Receptor Subfamily 1 Group H Member 4 (NR1H4), IR1 submotif (AID 2282946); conditions: IR1 reporter transcription, actives raise or lower the signal
Summary of the method: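 Cells (human HepG2) carry transiently transfected cis-promoter reporter transcription units. Compounds are incubated 24 h, total RNA is reverse-transcribed and amplified, and labelled fragments are resolved by capillary electrophoresis. Curves use DMSO as baseline.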

[11] = ATG_ISRE_CIS: Attagene CIS-FACTORIAL HepG2 Assay for human Interferon Regulatory Factor 1 (IRF1) binding to an Interferon-Stimulated Response Element (ISRE) (AID 2282948); conditions: HepG2 ISRE cis-reporter (Attagene), mRNA transcription readout; actives raise or lower the signal
Summary of the method: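 HepG2 cells transiently transfected with multiplexed cis-promoter reporter units; after 24 h compound exposure, reporter mRNA quantified by RT-PCR, FAM labelling, HpaI digestion and capillary electrophoresis. Bidirectional fit versus DMSO baseline.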

[12] = ATG_M_32_CIS: Attagene CIS-FACTORIAL HepG2 Assay for M32 Transcription Factor (Internal Marker) (AID 2282949); conditions: HepG2 Attagene cis-factorial M32 reporter, mRNA; actives raise or lower the signal;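 note: background control marker of the multiplexed CIS panel rather than a real target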
Summary of the method: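 Internal background marker read-out: RT-PCR/capillary electrophoresis fluorescence of reporter transcripts from transiently transfected HepG2 cells after 24 h chemical exposure. Activity fitted bidirectionally relative to DMSO negative control.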

[13] = target: Hypoxia-inducible factor 1-alpha (Homo sapiens) (UniProt Q16665); experiment: ATG_HIF1a_CIS: Attagene CIS-FACTORIAL HepG2 Assay for human Hypoxia Inducible Factor 1 (HIF1A) (AID 2282951); conditions: HepG2 Attagene cis-factorial HIF1a reporter transcription; actives raise or lower the signal
Summary of the method: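 Transient MRTU transfection of human HepG2 liver cells, 24 h compound treatment, then total RNA isolation, oligo(dT) reverse transcription, PCR amplification, fluorescent labelling and capillary electrophoresis of reporter fragments. Gain or loss relative to DMSO.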

[14] = target: Hepatocyte nuclear factor 6 (Homo sapiens) (UniProt Q9UBC0); experiment: ATG_HNF6_CIS: Attagene CIS-FACTORIAL HepG2 Assay for human Hepatocyte Nuclear Factor 6 (HNF6) (AID 2282952); conditions: HepG2 Attagene cis-factorial HNF6 reporter transcription; actives raise or lower the signal
Summary of the method: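 HepG2 cells transiently transfected with cis-element-driven multiplexed reporter units measuring endogenous transcription factor activity. After 24 h exposure, reporter mRNA quantified by RT-PCR, FAM-labelled fragments and capillary electrophoresis; bidirectional fitting versus DMSO.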

[15] = target: Heat shock factor protein 1 (Homo sapiens) (UniProt Q00613); experiment: ATG_HSE_CIS: Attagene CIS-FACTORIAL HepG2 Assay for human Heat Shock Transcription Factor 1 (HSE) (AID 2282953); conditions: HepG2 HSE cis-reporter, Attagene RNA transcription; actives raise or lower the signal
Summary of the method: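 Cells were transfected with cis-element-driven reporter constructs, dosed for 24 h, then total RNA was reverse-transcribed and reporter cDNA amplified, FAM-labelled and digested with HpaI. Fragments were resolved by capillary electrophoresis; gain or loss was fitted against DMSO.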

[16] = ATG_MRE_CIS: Attagene CIS-FACTORIAL HepG2 Assay for human Metal Responsive Element (MRE) (AID 2282954); conditions: HepG2 MRE cis-reporter transcription, Attagene multiplex; actives raise or lower the signal
Summary of the method: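 After a 24 h chemical exposure, transiently transfected HepG2 cells yield RNA whose reporter sequences are amplified, FAM-labelled and sized by capillary electrophoresis. Curves are fitted bidirectionally relative to DMSO.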

[17] = ATG_PBREM_CIS: Attagene CIS-FACTORIAL HepG2 Assay for human Phenobarbital-responsive Enhancer Module (PBREM) (AID 2282955); conditions: HepG2 PBREM cis-reporter, Attagene multiplexed transcription; actives raise or lower the signal
Summary of the method: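 Endogenous transcription factors in human liver HepG2 cells drive a PBREM cis-element reporter, whose transcript level after 24 h treatment is quantified by RT-PCR with capillary electrophoresis; activity fitted in both directions against DMSO.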

[18] = ATG_M_61_CIS: Attagene CIS-FACTORIAL HepG2 Assay for M61 Transcription Factor (Internal Marker) (AID 2282937); conditions: HepG2 Attagene CIS-FACTORIAL M61 internal marker reporter; actives raise or lower the signal
Summary of the method: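 Human liver HepG2, transient MRTU transfection (cis promoter elements), 24 h compound. Total RNA → oligo(dT) RT → PCR → FAM label → HpaI → CE. Internal background marker; bidirectional fitting, DMSO = baseline.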

[19] = ATG_M_06_CIS: Attagene CIS-FACTORIAL HepG2 Assay for M06 Transcription Factor (Internal Marker) (AID 2282950); conditions: HepG2 Attagene CIS-FACTORIAL M06 internal marker reporter; actives raise or lower the signal
Summary of the method: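 Steps: transfect HepG2 with multiplexed cis-element reporter constructs; dose chemical 24 h; extract RNA with DNase treatment; reverse-transcribe, PCR-amplify, 6-FAM label, HpaI digest; separate fragments by capillary electrophoresis. Activity fitted both directions versus DMSO.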

Measured: AC50

Chain of Hepatocyte nuclear factor 3-beta (Homo sapiens) (Q9Y261 whole entry, looked up): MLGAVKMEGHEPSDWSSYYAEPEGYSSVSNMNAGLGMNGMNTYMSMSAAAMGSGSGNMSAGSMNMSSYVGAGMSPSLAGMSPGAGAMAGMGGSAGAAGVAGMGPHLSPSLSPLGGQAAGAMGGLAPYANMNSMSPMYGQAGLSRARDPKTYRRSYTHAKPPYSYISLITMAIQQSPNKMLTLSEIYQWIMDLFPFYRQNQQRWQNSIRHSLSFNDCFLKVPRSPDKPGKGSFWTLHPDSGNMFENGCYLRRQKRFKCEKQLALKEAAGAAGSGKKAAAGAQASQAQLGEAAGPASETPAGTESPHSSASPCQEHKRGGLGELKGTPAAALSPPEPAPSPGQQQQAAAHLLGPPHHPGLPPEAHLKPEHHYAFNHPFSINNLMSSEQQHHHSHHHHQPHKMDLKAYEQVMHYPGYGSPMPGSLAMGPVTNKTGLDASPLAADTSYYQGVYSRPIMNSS
Chain of Hepatocyte nuclear factor 6 (Homo sapiens) (Q9UBC0 whole entry, looked up, the tested form may be a part): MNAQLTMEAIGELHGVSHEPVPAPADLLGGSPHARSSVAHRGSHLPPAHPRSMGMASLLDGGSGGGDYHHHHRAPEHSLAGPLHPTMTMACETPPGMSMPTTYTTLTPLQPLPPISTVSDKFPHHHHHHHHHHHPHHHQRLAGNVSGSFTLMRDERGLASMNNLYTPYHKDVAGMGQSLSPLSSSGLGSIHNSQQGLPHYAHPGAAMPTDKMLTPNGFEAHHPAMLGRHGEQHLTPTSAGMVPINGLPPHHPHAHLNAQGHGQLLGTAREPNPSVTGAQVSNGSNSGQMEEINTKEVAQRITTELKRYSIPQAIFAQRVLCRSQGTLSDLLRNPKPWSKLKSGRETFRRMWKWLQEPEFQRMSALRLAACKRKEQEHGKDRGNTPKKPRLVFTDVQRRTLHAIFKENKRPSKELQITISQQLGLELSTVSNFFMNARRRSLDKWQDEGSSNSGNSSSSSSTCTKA
Chain of Bile acid receptor (Homo sapiens) (Q96RI1 whole entry, looked up, the tested form may be a part): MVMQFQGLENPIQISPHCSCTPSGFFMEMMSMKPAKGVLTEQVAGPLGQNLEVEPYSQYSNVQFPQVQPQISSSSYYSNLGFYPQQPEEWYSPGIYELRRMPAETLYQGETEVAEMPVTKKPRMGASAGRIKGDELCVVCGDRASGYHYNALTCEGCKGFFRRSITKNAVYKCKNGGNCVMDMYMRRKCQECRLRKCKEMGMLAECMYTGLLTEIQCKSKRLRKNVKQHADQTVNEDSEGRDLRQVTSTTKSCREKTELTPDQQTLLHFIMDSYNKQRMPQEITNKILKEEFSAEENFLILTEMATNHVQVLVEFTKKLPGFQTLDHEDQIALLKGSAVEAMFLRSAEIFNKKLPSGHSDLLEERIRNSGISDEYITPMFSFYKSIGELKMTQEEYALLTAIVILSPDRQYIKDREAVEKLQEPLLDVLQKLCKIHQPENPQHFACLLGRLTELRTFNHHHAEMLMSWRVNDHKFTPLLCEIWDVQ
Chain of Heat shock factor protein 1 (Homo sapiens) (Q00613 whole entry, looked up, the tested form may be a part): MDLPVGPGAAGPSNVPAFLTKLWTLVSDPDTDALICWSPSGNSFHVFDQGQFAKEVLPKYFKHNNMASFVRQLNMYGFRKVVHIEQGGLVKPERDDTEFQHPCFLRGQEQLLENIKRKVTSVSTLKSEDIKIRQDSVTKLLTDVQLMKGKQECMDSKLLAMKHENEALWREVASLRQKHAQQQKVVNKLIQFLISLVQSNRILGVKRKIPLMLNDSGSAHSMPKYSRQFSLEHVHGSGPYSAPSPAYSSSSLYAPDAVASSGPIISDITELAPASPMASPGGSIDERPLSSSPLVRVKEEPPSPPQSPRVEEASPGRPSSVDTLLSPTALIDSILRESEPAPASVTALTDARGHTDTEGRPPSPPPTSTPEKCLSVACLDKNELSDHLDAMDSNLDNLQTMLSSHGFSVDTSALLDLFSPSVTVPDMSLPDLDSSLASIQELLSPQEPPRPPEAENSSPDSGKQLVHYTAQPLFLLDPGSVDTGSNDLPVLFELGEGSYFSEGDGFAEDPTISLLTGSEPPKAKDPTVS
Chain of Hypoxia-inducible factor 1-alpha (Homo sapiens) (Q16665 whole entry, looked up, the tested form may be a part): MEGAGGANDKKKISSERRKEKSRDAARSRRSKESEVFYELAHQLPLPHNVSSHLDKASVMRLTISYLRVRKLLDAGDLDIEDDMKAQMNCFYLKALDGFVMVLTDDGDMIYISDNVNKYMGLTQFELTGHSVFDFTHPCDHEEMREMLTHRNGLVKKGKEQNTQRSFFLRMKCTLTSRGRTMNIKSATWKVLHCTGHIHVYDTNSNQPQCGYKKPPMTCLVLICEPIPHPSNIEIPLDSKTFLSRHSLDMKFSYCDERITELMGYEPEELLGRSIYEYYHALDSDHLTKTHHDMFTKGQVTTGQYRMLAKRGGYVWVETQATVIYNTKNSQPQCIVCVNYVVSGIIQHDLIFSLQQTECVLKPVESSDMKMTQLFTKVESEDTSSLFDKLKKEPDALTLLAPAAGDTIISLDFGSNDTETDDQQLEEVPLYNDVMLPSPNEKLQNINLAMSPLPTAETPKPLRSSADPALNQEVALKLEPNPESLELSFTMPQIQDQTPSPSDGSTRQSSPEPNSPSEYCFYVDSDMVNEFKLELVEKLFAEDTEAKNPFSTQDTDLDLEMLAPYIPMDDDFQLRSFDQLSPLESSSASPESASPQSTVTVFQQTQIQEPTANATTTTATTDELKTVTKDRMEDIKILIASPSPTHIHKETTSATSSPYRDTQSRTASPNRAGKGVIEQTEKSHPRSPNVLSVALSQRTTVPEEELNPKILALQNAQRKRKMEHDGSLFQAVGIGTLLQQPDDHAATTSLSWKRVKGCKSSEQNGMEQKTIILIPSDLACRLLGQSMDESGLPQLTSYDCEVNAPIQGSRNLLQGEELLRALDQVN

c1cc2ccc3cccc4ccc(c1)c2c34
not listed: [17] | [18] | [19]
inactive: all other assays above

ClC1=C(Cl)[C@]2(Cl)[C@@H]3[C@@H](Cl)[C@H]4O[C@H]4[C@@H]3C1(Cl)C2(Cl)Cl
inactive: [4] | [5] | [6] | [7] | [12] | [13] | [17]
active: [1] 53 µM | [2] 54.9 µM | [3] 179 µM | [8] 162 µM | [11] 57.6 µM | [15] 85.5 µM | [16] 100 µM

ClC1=C(Cl)[C@]2(Cl)[C@@H]3[C@@H]4C[C@@H]([C@H]5O[C@@H]45)[C@@H]3[C@@]1(Cl)C2(Cl)Cl
active: [4] 1.04 µM | [11] 80.5 µM | [16] 46.5 µM
not listed: [10] | [14] | [17] | [18] | [19]
inactive: all other assays above

Sc1ccccc1
inactive: [1] | [2] | [3] | [5] | [6] | [7] | [8] | [11] | [12] | [13] | [15] | [16]
active: [4] 27.1 µM and 100 µM | [15] 160 µM

O=S(=O)(O)C(F)(F)C(F)(F)C(F)(F)C(F)(F)C(F)(F)C(F)(F)F
inactive: [1] | [2] | [3] | [4] | [5] | [6] | [7] | [8] | [9] | [10] | [11] | [12] | [13] | [14] | [15] | [16] | [17]
active: [4] 100 µM and 150 µM

CC(C)(O)C(=O)Nc1ccc([N+](=O)[O-])c(C(F)(F)F)c1
active: [15] 77 µM
inactive: [1] | [18] | [2] | [3] | [4] | [5] | [6] | [7] | [8] | [9] | [11] | [12] | [13] | [14] | [15] | [16] | [17]

C1CC2OC2CC1C1CO1 (stereo not given)
not listed: [1] | [14] | [17]
inactive: all other assays above
